In the supplement of paper PMC12645437, “Orthogonal IMiD-Degron Pairs Induce Selective Protein Degradation in Cells” (ACS Chemical Biology, 2025):
In all, about 8,300 sequences were measured (“log2 fold change of degron read counts, EGFP-low vs EGFP+ sorted cells (limma voom), compound-induced degradation”: median about -1.1, highest 2% from about 3.2 on). Only a selection was taken, and the highest values are over-represented in it overall.

Molecular target: T1, CRBN, Q96SW2
T1 chain: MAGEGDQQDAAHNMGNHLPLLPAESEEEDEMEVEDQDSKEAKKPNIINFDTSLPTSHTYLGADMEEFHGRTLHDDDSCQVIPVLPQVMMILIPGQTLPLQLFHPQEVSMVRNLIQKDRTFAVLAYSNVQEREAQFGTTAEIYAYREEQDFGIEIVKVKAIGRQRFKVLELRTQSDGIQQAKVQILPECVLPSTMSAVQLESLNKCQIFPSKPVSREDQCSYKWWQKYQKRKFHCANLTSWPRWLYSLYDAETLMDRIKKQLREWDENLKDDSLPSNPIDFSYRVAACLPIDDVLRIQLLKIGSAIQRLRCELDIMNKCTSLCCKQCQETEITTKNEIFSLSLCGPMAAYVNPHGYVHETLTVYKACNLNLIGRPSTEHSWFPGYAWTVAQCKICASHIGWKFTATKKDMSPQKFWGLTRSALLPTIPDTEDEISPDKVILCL
Test: log2 fold change of degron read counts, EGFP-low vs EGFP+ sorted cells (limma voom), compound-induced degradation; higher = more compound-induced degradation of the degron-EGFP fusion; degrons are variants of IKZF1/3 zinc finger 2; compound dose not given here
Details: Jurkat, 18 h

[1] = compound: compound 19 (5-tert-butyl-thalidomide)
[2] = compound: compound 22 (5-morpholino-thalidomide)
[3] = compound: compound 33 (diphenyl IMiD analogue)
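Further: pooled lentiviral library of zinc finger degron-EGFP fusions in mCherry-positive Jurkat cells, FACS-sorted after compound exposure, with degron abundance counted by next-generation sequencing.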

Sequence	log2 fold change of degron read counts [1]	log2 fold change of degron read counts [2]	log2 fold change of degron read counts [3]	log2 fold change of degron read counts (compound: thalidomide)
FACPICGALFTQKGNLLRHIKL [46F_47A_49P_50I_52G_53A_54L_55F_67L_, Q9UKT9]	1.68	-0.526	0.427	-0.353
FRCNICGAVFTQKGNLLRHIKL [46F_47R_49N_50I_52G_53A_54V_55F_67L_, Q9UKT9]	-1.72	-0.828	0.967	0.628
FKCEICGRAFTQKGNLLRHIKL [46F_47K_49E_50I_52G_53R_54A_55F_67L_, Q9UKT9]	-2.33	-3.03	-3.25	-2.08
FTCDVCGADFTQKGNLLRHIKL [46F_47T_49D_50V_52G_53A_54D_55F_67L_, Q9UKT9]	-2.29	-1.84	-2.04	-2.29
FMCEVCGAFFTQKGNLLRHIKL [46F_47M_49E_50V_52G_53A_54F_55F_67L_, Q9UKT9]	-2.24	-2.24	0.504	-1.37
FCCNQCGRAFTQKGNLLRHIKL [46F_47C_49N_50Q_52G_53R_54A_55F_67L_, Q9UKT9]	-2.96	-3.3	-2.71	-2.65
FGCDVCGAEFTQKGNLLRHIKL [46F_47G_49D_50V_52G_53A_54E_55F_67L_, Q9UKT9]	-1.81	-1.82	-1.14	-1.84
FCCPICGRMFTQKGNLLRHIKL [46F_47C_49P_50I_52G_53R_54M_55F_67L_, Q9UKT9]	-0.211	-0.371	0.994	0.267
FQCNQCGHEFTQKGNLLRHIKL [46F_47Q_49N_50Q_52G_53H_54E_55F_67L_, Q9UKT9]	-3.09	-3.12	-3.48	-3.28
LCCNQCGFWCTQKGNLLRHIKL [46L_47C_49N_50Q_52G_53F_54W_55C_67L_, Q9UKT9]	-0.952	-1.34	-1.18	-1.07
FQCDVCGAAFTQKGNLLRHIKL [46F_47Q_49D_50V_52G_53A_54A_55F_67L_, Q9UKT9]	0.909	1.9	0.606	2.84
FMCEQCGATFTQKGNLLRHIKL [46F_47M_49E_50Q_52G_53A_54T_55F_67L_, Q9UKT9]	-2.84	-2.15	0.0969	-1.3
FLCPICGHCFTQKGNLLRHIKL [46F_47L_49P_50I_52G_53H_54C_55F_67L_, Q9UKT9]	-2.45	-2.17	-1.87	-1.49
FECPICGRGFTQKGNLLRHIKL [46F_47E_49P_50I_52G_53R_54G_55F_67L_, Q9UKT9]	-1.82	-2.41	-0.354	0.562
FVCEICGAAFTQKGNLLRHIKL [46F_47V_49E_50I_52G_53A_54A_55F_67L_, Q9UKT9]	1.93	2.89	2.35	3.15
FYCEICGAAFTQKGNLLRHIKL [46F_47Y_49E_50I_52G_53A_54A_55F_67L_, Q9UKT9]	3.59	3.59	2.92	1.64

Sequence	log2 fold change of degron read counts [1]	log2 fold change of degron read counts [2]	log2 fold change of degron read counts [3]	log2 fold change of degron read counts (compound: thalidomide)
FQCEICGAAFTQKGNLLRHIKL [46F_47Q_49E_50I_52G_53A_54A_55F_67L_, Q9UKT9]	2.89	2.79	2.34	3.64
FICEICGAAFTQKGNLLRHIKL [46F_47I_49E_50I_52G_53A_54A_55F_67L_, Q9UKT9]	0.759	2.95	2.44	3.09
FECPICGHSFTQKGNLLRHIKL [46F_47E_49P_50I_52G_53H_54S_55F_67L_, Q9UKT9]	-2.78	-2.96	-1.75	-1.65
FYCEQCGATFTQKGNLLRHIKL [46F_47Y_49E_50Q_52G_53A_54T_55F_67L_, Q9UKT9]	0.368	2.41	0.941	-1.4
FSCEICGAYFTQKGNLLRHIKL [46F_47S_49E_50I_52G_53A_54Y_55F_67L_, Q9UKT9]	2.46	1.44	1.69	0.848
FYCPVCGACFTQKGNLLRHIKL [46F_47Y_49P_50V_52G_53A_54C_55F_67L_, Q9UKT9]	3.26	3.4	2.69	1.29
FYCNVCGACFTQKGNLLRHIKL [46F_47Y_49N_50V_52G_53A_54C_55F_67L_, Q9UKT9]	1.86	2.44	1.12	-0.449
FHCPVCGACFTQKGNLLRHIKL [46F_47H_49P_50V_52G_53A_54C_55F_67L_, Q9UKT9]	2.42	2.44	2.11	0.528
FWCPVCGACFTQKGNLLRHIKL [46F_47W_49P_50V_52G_53A_54C_55F_67L_, Q9UKT9]	3.4	3.44	2.56	1.36
FQCPVCGACFTQKGNLLRHIKL [46F_47Q_49P_50V_52G_53A_54C_55F_67L_, Q9UKT9]	0.553	2.77	2.39	3.46
FLCPVCGACFTQKGNLLRHIKL [46F_47L_49P_50V_52G_53A_54C_55F_67L_, Q9UKT9]	0.241	-0.146	1.72	1.62
FNCPVCGACFTQKGNLLRHIKL [46F_47N_49P_50V_52G_53A_54C_55F_67L_, Q9UKT9]	1.6	0.504	1	-0.0222
FVCPQCGACFTQKGNLLRHIKL [46F_47V_49P_50Q_52G_53A_54C_55F_67L_, Q9UKT9]	-1.94	-0.402	0.593	0.301
FKCPQCGACFTQKGNLLRHIKL [46F_47K_49P_50Q_52G_53A_54C_55F_67L_, Q9UKT9]	-2.36	-3	-3.29	-2.34
FKCPVCGACFTQKGNLLRHIKL [46F_47K_49P_50V_52G_53A_54C_55F_67L_, Q9UKT9]	-0.716	-1.95	-2.51	-0.832
FQCPQCGACFTQKGNLLRHIKL [46F_47Q_49P_50Q_52G_53A_54C_55F_67L_, Q9UKT9]	-1.4	0.844	0.805	3.26
